# HT1080 IDH1KD tx: HT-1080 IDH1 knockdown cell toxicity (counter line) | HT-1080 IDH1 knockdown viability, ATP luminescence, 48 h | Potency, µM (series often up to 46.1 µM), without a hit: top-dose activity, negative = toxicity, hits mostly cytotoxic | hit rate 2% among 360,000;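 note: potency is the fitted concentration of half-maximal effect; 0% = DMSO wells and -100% = cell-free medium wells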
#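 In this qHTS, HT-1080 cells depleted of IDH1 are exposed for 48 h at 37 °C to compound titrations. Toxicity is scored from CellTiter-Glo luminescence, with DMSO as full viability and medium alone as none.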
# HT1080-NT tox: kills 2HG-producing HT-1080-NT fibrosarcoma cells | Potency, µM (titrated, usually from 46.1 µM), for inactives: at the top dose activity, negative = less viability, actives largely listed as cytotoxic | hit rate 1.6% among 360,000 | HT-1080-NT fibrosarcoma viability, CellTiter-Glo ATP luminescence, 48 h;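 note: NT is the 2HG producing partner of a matched IDH1 knockdown line; potency is the fitted concentration of half-maximal effect; 0% = DMSO-treated cells and -100% = media-only wells without cells; nearly all actives have a fitted effect of over 55% in size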
#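 A 48-hour cytotoxicity screen used HT-1080-NT cells plated 2 hours before compound delivery. ATP-based CellTiter-Glo luminescence measured viability, normalized to DMSO and no-cell controls.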
# DT40 TDP1 CPT: growth inhibition of DT40 Tdp1-/-;hTDP1 cells with camptothecin (screen for TDP1 inhibitors); hit rate 12% among 420,000; chicken DT40 Tdp1-/-;hTDP1 cells + 20 nM CPT, ATP luminescence, 48 h; Potency, µM (top dose mostly 46.2 µM), for the others: at the top dose activity change, negative = growth inhibition, actives largely listed as inhibitors; note: potency is the fitted concentration of half-maximal effect; nearly all actives have a fitted effect of over 55% in size
#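 Chicken DT40 Tdp1-/- cells complemented with human TDP1, 400 cells/well, exposed to compounds plus 20 nM camptothecin for at least 48 h at 37 C; viability read as ATP content by CellTiter-Glo luminescence.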
# IL-1B inflam inh: blocks inflammasome-driven IL-1 beta release. activity change, % at 57.5 µM. THP-1 LPS/ATP IL-1B secretion, AlphaLISA, 16 h; stronger effect = lower value. hit rate 4.7% among 360,000; in the data active = activity change below about -50%; inconclusive = mostly about -30% to -49%
#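 Secreted IL-1B measured by AlphaLISA bead assay after 16 h compound exposure of THP-1 cells; compounds (final up to 57.5 uM) added 1 h before LPS (250 ng/mL) and ATP (1.25 mM) stimulation; lower signal means less secretion.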
# DT40 TDP1 no CPT: qHTS for Inhibitors of human tyrosyl-DNA phosphodiesterase 1 (TDP1): qHTS in cells in absence of CPT. DT40 Tdp1-/- hTDP1 cells, no CPT, ATP luminescence, 48 h. Potency, µM (titrated, usually from 46.2 µM), without a hit: top-dose activity change, negative = growth inhibition, hits mostly inhibitors. hit rate 15% among 420,000. AID 686978, 2013; note: potency is the fitted concentration of half-maximal effect; nearly all actives have a fitted effect of over 55% in size
#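 Seeded 400 DT40-hTDP1 cells/well (vehicle DMSO, no 20 nM CPT); pinned compounds; ≥48 hr at 37 °C; CellTiter-Glo luminescence as viability measure.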
# Starred values were filed as active, the others as inactive; ? = inconclusive; . = no result shown. An excerpt weighted towards active compounds, which were near 19% of everything screened. Unless noted, calls come from the whole dose curve; as a rule, active = well fitted curve in the direction sought with a large enough effect; inconclusive = small, poorly fitted or top-dose-only effect, or another doubt; inactive = no such curve, though single readings can be large; an effect the other way counts as inactive or inconclusive. Unless noted, % is set by controls: 0 for no effect and ±100 for the full control effect.
SMILES,HT1080 IDH1KD tx,HT1080-NT tox,DT40 TDP1 CPT,IL-1B inflam inh,DT40 TDP1 no CPT
O=C(CCl)N(Cc1ccccc1)c1ccccc1,16.4µM*,10.3µM*,5.17µM*,-95.9*,5.8µM*
COCCCNC(=O)c1cc(Nc2ccc(OC)cc2OC)nc2ccccc12,0.0%,1.5%,?,-4.8,?
CC1CCN(S(=O)(=O)c2ccc3c(ccc(=O)n3CC(=O)NCc3ccccc3)c2)CC1,.,.,-28.8%,.,?
O=C1NN=C(c2ccccc2)CC1c1c[nH]c2ccccc12 (configuration not stated),1.6%,2.7%,?,6.5,-16.4%
O=C(Nc1cc(Cl)cc(Cl)c1)C1CCC(=O)N1Cc1ccccc1Cl (configuration not stated),-20.5%,-18.8%,23.1µM*,?,?
Cc1oc2c(C)c3oc(=O)c(CC(=O)N4CCCCC4)c(C)c3cc2c1C,.,.,20.6µM*,.,20.6µM*
COc1ccc(NS(=O)(=O)c2csc(C(N)=O)c2)cc1,4.9%,3.8%,-11.5%,59.2,-29.8%
CSc1c(SCc2ccccc2)cnn(-c2ccccc2)c1=O,-6.0%,-2.0%,?,-98.1*,?
C=C1CCC[C@]2(C)C[C@H]3OC(=O)C(CNCC(OC)OC)[C@H]3CC12 (some centres not stated),?,-21.1%,?,-78.4*,18.4µM*
Cc1c(C)c2cccnc2c2ncccc12,5.17µM*,10.3µM*,1.84µM*,-3.9,1.46µM*
COc1cc(OC)c(N(C)S(=O)(=O)c2cccc(C(=O)NCc3cccs3)c2)cc1Cl,-12.8%,-15.6%,?,14.9,?
CCOC(=O)c1nn(-c2ccc(OC)cc2)c(=O)c2c(N)scc12,-15.2%,-4.3%,-0.7%,-3.7,-1.2%
COc1cccc(Cn2c(CNC(=O)c3cc([N+](=O)[O-])ccc3Cl)nc3cccnc32)c1,.,.,16.4µM*,.,?
COc1cc(/C=C(\C#N)c2nc3ccc(C)cc3[nH]2)cc([N+](=O)[O-])c1O,-6.7%,-13.8%,?,47.9,20.6µM*
Cc1ccc(/C=C/C(=O)c2ccc(N3CCOCC3)cc2)s1,-9.1%,-3.5%,-10.5%,?,?
CCOc1ncccc1C(=O)NCc1ccccc1Cl,1.6%,-0.3%,2.6%,-8.9,12.3%
CNc1nc(C)c(C(=O)c2ccc(Cl)cc2)s1,-19.4%,-2.2%,-11.6%,26.8,?
CC(C)CC(COCc1cccc(Cl)c1)N1CCN(C(=O)c2ccc(C(F)(F)F)cc2)CCC1=O (configuration not stated),-24.8%,?,?,?,16.4µM*
CCOc1ccc(-c2cc(C(=O)NCc3ccc(C)cc3)c3ccccc3n2)cc1,.,.,-16.6%,.,-13.5%
ClCc1cc2ccccc2nc1Cl,12.6%,11.5%,10.3µM*,-0.1,8.2µM*
CC1(C)CC(CC(=O)Nc2nccs2)(c2ccccc2)CCO1 (configuration not stated),6.9%,6.0%,-25.9%,21.9,?
OC/C(Br)=C(\Br)CO,9.5%,2.4%,5.0%,21.3,1.1%
CCOC(=O)Cn1c2c(c(=N)c3ccccc31)CCC2,7.5%,0.4%,-10.0%,16.5,-17.9%
CC(=O)/C=C/c1ccc(C)o1,-2.4%,3.2%,16.4µM*,10.8,?
COc1cc2[nH]c(=O)n(Cc3ccc(C(=O)N4CCN(c5cc(Cl)ccc5C)CC4)cc3)c(=O)c2cc1OC,.,.,2.31µM*,.,5.17µM*
SMILES,HT1080 IDH1KD tx,HT1080-NT tox,DT40 TDP1 CPT,IL-1B inflam inh,DT40 TDP1 no CPT
S=c1[nH]nc(-c2cc(-c3ccsc3)n[nH]2)n1-c1cccc2ccccc12,-12.9%,-10.2%,?,0.2,29.1µM*
Cc1ccc2c(c1)C(=C(C#N)C#N)C(=O)N2CCN1CCOCC1,-4.5%,-4.9%,16.4µM*,13.0,?
Cc1csc(SCC(=O)Nc2sccc2C(N)=O)n1,-1.2%,-5.3%,-15.4%,-9.1,-28.2%
Cc1ccc2nc(Nc3ccc(F)cc3)c3nncn3c2c1,-28.4%,-27.3%,-17.3%,27.3,6.5%
CCC(=O)c1ccc(N2CCN(C(=O)c3ccccc3Br)CC2)c(F)c1,-3.4%,-5.4%,?,-54.6*,10.3µM*
CCCCc1cc(=O)oc2c3c(cc(OCC(=O)NCCCO)c12)OC(C)(C)CC3,-22.2%,-3.1%,-27.4%,-6.9,-10.6%
CCn1c2ccccc2c2nnc(SCCN3CCOCC3)nc21,-1.5%,0.7%,-20.2%,12.4,?
CCc1cccc(N=c2c([N+](=O)[O-])nn(-c3ccc4c(c3)OCCO4)n2O)c1,-17.3%,-16.2%,1.84µM*,0.0,3.26µM*
CCCCn1c(=N)n(CC(O)COc2ccccc2)c2ccccc21 (configuration not stated),?,?,11.6µM*,?,11.6µM*
Cc1ccc(NC(=O)CN2CCN(S(=O)(=O)c3ccc4c(c3)OCCO4)CC2)c(C)c1,-0.2%,-1.8%,-28.2%,15.4,?
CCOC(=O)NC(=O)CSc1nnc(C)s1,?,7.9%,24.0%,4.7,-14.3%
Cc1ccc(OCC(=O)N/N=C/C=C/c2ccco2)c(Br)c1,?,-4.2%,18.4µM*,0.2,?
COc1cccc(C2=CC(=O)C(C(C)(C)C)N2C(C)(C)C)c1 (configuration not stated),3.8%,4.8%,?,16.3,20.6µM*
CCc1c(-c2ccccc2OC)ncn1Cc1cccc(-c2ccccc2)c1,8.2µM*,14.6µM*,0.651µM*,-52.9*,0.517µM*
O=C(OC(c1ccccc1)c1nccc2ccccc12)c1cc([N+](=O)[O-])cc([N+](=O)[O-])c1 (configuration not stated),-14.4%,-9.9%,14.6µM*,-1.0,20.6µM*
CC(C)(C)Cc1c(-c2ccc(F)cc2)nc2ccc(Cl)cn12,-10.7%,-9.4%,?,43.5,20.6µM*
COC(C/C=C\[C@H](O)COCc1ccccc1)OC,4.0%,-0.4%,-16.5%,2.9,-5.8%
COc1ccc(C(=O)NC(c2ccccc2Cl)c2cc(Cl)c3cccnc3c2O)cc1 (configuration not stated),.,.,8.2µM*,.,13µM*
CCOC(=O)C1(Cc2ccc(OC)cc2)CCN(C(=O)c2ccc3[nH]ccc3c2)CC1,25.9µM*,13µM*,9.2µM*,-3.8,7.31µM*
CCOc1ccc(CCNC(=O)c2cnc3sc(N4CCCCC4)nn3c2=O)cc1,.,.,?,.,-25.2%

# Assay outcomes from PubChem BioAssay.
